Unmarked numbers belong to inactive results. The source made the active and inactive calls. Calls come from the whole dose curve; as a rule, active = well fitted activation curve with a large enough effect; inactive = flat fitted curve, though single readings scatter.

A short description of this assay: Followup screen of LOPAC molecules that induce DNA re-replication in SW480 adenocarcinoma cells. The note with it: Hoechst nuclear DNA content imaging, 48 h; series mostly up to 46.1 µM; activation (re-replication): at the top concentration. The text has this:
NIH Molecular Libraries Probe Production Network [MLPCN] NIH Chemical Genomics Center [NCGC] MLPCN Grant: Fast Track K99 CA136555 Assay Provider: Melvin DePamphilis, NICHD, NIH Assay Overview Eukaryotic cells normally restrict genome duplication to once per cell division. When this process is aberrant, DNA re-replication occurs when cells reinitiate DNA replication before the first round of replication is complete. DNA re-replication induces the DNA damage response, arrests cell proliferation, and triggers apoptosis. The cell cycle components cyclin A, Cdt-1, Cdc6 and geminin are critical regulators of this process and their misregulation results in DNA re-replication in normal and cancer cells. To identify compounds that induce re-replication in normal cells, an image-based assay was used to measure DNA content of nuclei, as detected by the fluorescent DNA binding dye, Hoechst. Cell nuclei were imaged by a fluorescence scanning plate imager and compounds that induce DNA re-replication were identified by the increase of nuclei with elevated fluorescence intensity.
Assay Protocol Summary For screening, 250 cells in 5 uL/well were dispensed into black clear 1536-well plates (Aurora) using a solenoid-based dispenser. Following transfer of 23 nL compound or DMSO vehicle by a pin tool, the plates were incubated 48 hr at 37 C and 5% CO2. After addition of 1 uL/well Hoescht stain, the plates were incubated 40 min at 37 C, 5% CO2 and total intensity of fluorescent objects (nuclei) were enumerated by an Acumen Explorer Ex3 (TTP LabTech) fluorescence scanning plate imager (405 nm excitation, 500-530 nm emission). Keywords: NIH Roadmap, MLPCN, MLI, MLSMR, qHTS, NCGC, DNA replication, cancer
In the case of `CCN(CC)C(=S)SSC(=S)N(CC)CC.[Cl-].[Cl-].[Cu+2]`, the Potency is 37.8 nM (active).
On to `CS(C)=O.[Cl-].[Cl-].[Cu+2]`, for which the “activation (re-replication)” value was 5.94%.
`CCCCCCN(CCCCCC)C(=O)Cc1c(-c2ccc(F)cc2)[nH]c2ccccc12`: the Potency was 26800 nM (active).
With `CC(=O)[O-].CCN(CC)C(=S)SSC(=S)N(CC)CC.[Cu+]`, the Potency is 37.8 nM (active).
In the case of `CC(=O)[O-].CS(C)=O.[Cu+]`, the “activation (re-replication)” value was 2.13%.
On to `CCN(CC)C(=S)SSC(=S)N(CC)CC`, for which the Potency is 30 nM (active).

The record behind these values is PubChem BioAssay AID504806 (National Center for Advancing Translational Sciences (NCATS), 2011).
